Screening data: PubChem BioAssay, University of Kansas High Throughput Screening Laboratory
Pf apPOL block = Pf-apPOL DNA polymerase inhibition | Recombinant Pf-apPOL, molecular beacon fluorescence, 1.5 h | inhibition, % at 10 µM | actives 0.25% (n = 210,000) | AID 1794808
mHTT CaM bind = disrupts binding of mutant huntingtin to calmodulin; P42858; AlphaScreen His-mHTT/GST-CaM binding, luminescence; inhibition, % at 15 µM; actives 3.6% (n = 190,000); AID 1671202;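 note: 0% = both proteins with DMSO and 100% = one protein alone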
Starred values were filed as active, the others as inactive. A selection: hits, their analogues and other compounds. The true share with any hit is near 3.6%. Cut-off read from the data, not from the text of the source: active = inhibition above about 50%; inactive = the rest.

`Cc1ccc(C2CC(C(F)(F)F)n3nc(C(=O)Nc4cccc(CCC#N)c4)cc3N2)cc1` (stereo not given) gave Pf apPOL block -1 and mHTT CaM bind 18.
Screening O=[N+]([O-])c1ccc2c(c1)CSc1nc3ccccc3n1-2 returned mHTT CaM bind -3.
O=C1OC(c2ccc([N+](=O)[O-])cc2)=N/C1=C\C=C\c1ccccc1 was read as Pf apPOL block -6 and mHTT CaM bind 8.
For O=C(Nc1cc([N+](=O)[O-])ccc1C(=O)Nc1cccnc1)c1ccccc1 the results were Pf apPOL block -1 and mHTT CaM bind 4.
`CC(Oc1cccc2cccnc12)C(=O)O` (stereo not given) gave Pf apPOL block -2 and mHTT CaM bind 2.
Screening Cn1cc(CN2CCC(C(=O)NCCN3CCCCC3)CC2)c2cc(Cl)ccc21 returned Pf apPOL block 1 and mHTT CaM bind 1.
COc1ccc(NC(=O)COc2cccc(Cl)c2)cc1OC was read as Pf apPOL block -2 and mHTT CaM bind 12.
`Cc1nn(C)c2c(=O)n(CC(=O)NCc3cccc(Br)c3)ccc12` gave Pf apPOL block -3 and mHTT CaM bind -5.
For CC(=O)N1CCc2cc(N3CC(C(=O)Nc4ccc(F)cc4)CC3=O)ccc21 (stereo not given) the results were Pf apPOL block -2 and mHTT CaM bind -3.
Screening Cn1cc(-c2nc(C(=O)NCc3ccccc3)cs2)c2cccnc21 returned Pf apPOL block -1 and mHTT CaM bind 46.
For COc1ccc(C2=CC(c3cc(OC)ccc3OC)n3ncnc3N2)cc1 (stereo not given) the results were Pf apPOL block -3 and mHTT CaM bind 15.
C[C@H]1C(c2ccccc2)=NN(c2ccccc2)[C@@H]1CO was read as Pf apPOL block -5 and mHTT CaM bind 15.
Screening O=C(c1ccccc1F)N1CCC(n2nc(-c3ccsc3)ccc2=O)CC1 returned Pf apPOL block 6 and mHTT CaM bind 86*.
CCCOc1ccc(C(=O)Nc2ccccc2[N+](=O)[O-])cc1 was read as Pf apPOL block -9 and mHTT CaM bind 29.
Screening O=C(NCc1ccccn1)c1ccc2c(c1)OCO2 returned Pf apPOL block -1 and mHTT CaM bind 100*.
O=C(Nc1nc(-c2cc(Cl)ccc2Cl)cs1)c1ccc(N2C(=O)CCC2=O)cc1 was read as Pf apPOL block 0 and mHTT CaM bind -6.
For Cc1ccc(-c2nc(C(=O)Nc3ccc(Cl)cc3)cs2)n1C the results were Pf apPOL block -5 and mHTT CaM bind -7.
`Cc1ccc(C(Nc2ccccn2)c2ccc3ccc(C)nc3c2O)cc1` (stereo not given) gave Pf apPOL block -12 and mHTT CaM bind 72*.
`Cc1cc(C)cc(C(=O)Nc2c3c(nn2-c2ccccc2C)CSC3)c1` gave Pf apPOL block -4 and mHTT CaM bind 22.
`CC(=O)NCC(=O)NC(C(=O)Nc1ccc2c(c1)OCO2)c1ccc(C)cc1` (stereo not given) gave Pf apPOL block -4 and mHTT CaM bind 5.
`COC(=O)Nc1ccc(S(=O)(=O)Nc2cc(C(C)C)c(O)c(C(C)C)c2)cc1` gave Pf apPOL block 1 and mHTT CaM bind 56*.
For COc1ccc(C2CC(c3ccccc3Cl)Nc3nc(N)nn32)cc1OC (stereo not given) the results were Pf apPOL block -6 and mHTT CaM bind 26.
O=C(NCc1ccc(F)cc1)N1CCC2(CC1)Nc1ccccc1-n1cccc12 was read as Pf apPOL block -4 and mHTT CaM bind 56*.
For Nc1nc2n(n1)C(c1cccs1)CC(c1ccc(Cl)cc1Cl)N2 (stereo not given) the results were Pf apPOL block -13 and mHTT CaM bind 78*.
Screening COc1ccc(CCC(=O)NCCCn2cccc2)cc1 returned Pf apPOL block -29 and mHTT CaM bind -3.
Screening O=C1/C(=C/c2c[nH]c3ccccc23)CC/C1=C\c1c[nH]c2ccccc12 returned Pf apPOL block -3 and mHTT CaM bind 98*.
`Cc1c(Cl)cccc1NC(=O)N1CCC2(CC1)Nc1cc(F)ccc1-n1cccc12` gave Pf apPOL block -2 and mHTT CaM bind 41.
CCOc1cc2c(cc1/C=C1\SC(=O)N(C(C)CC)C1=O)OCO2 (stereo not given) was read as Pf apPOL block 2 and mHTT CaM bind 1.
For COc1ccc(C(=O)CSc2nc(C)cc(C)c2C#N)cc1OC the results were Pf apPOL block 1 and mHTT CaM bind -3.
Screening COc1ccc(C(=O)N2CCC(n3c(-c4ccco4)nc4cccnc43)C2)cc1 (stereo not given) returned Pf apPOL block -5 and mHTT CaM bind -5.
COc1ccccc1NS(=O)(=O)c1cc2c(s1)CCN(C(C)=O)C2 was read as Pf apPOL block -3 and mHTT CaM bind -1.
Screening CC(=O)Nc1sc2c(c1-c1nsc(=O)o1)CCCC2 returned mHTT CaM bind -3.
For COc1ccc(-c2ccccc2)cc1NCc1cccs1 the results were Pf apPOL block 1 and mHTT CaM bind 55*.
`Oc1c(C=Nc2ccccc2Br)[nH]c2ccc(Br)c(Cl)c12` gave Pf apPOL block -3 and mHTT CaM bind 2.
Screening COc1ccc(C2CC(c3ccccc3OC)n3nc(N)nc3N2)cc1 (stereo not given) returned Pf apPOL block -4 and mHTT CaM bind 2.
`O=C(Nc1cc(Cl)cc(Cl)c1)c1ccc(F)c(S(=O)(=O)NC2CCCC2)c1` gave Pf apPOL block 31 and mHTT CaM bind 54*.
`O=C(Nc1ccc(C(F)(F)F)cc1)N1CCc2nc3cc[nH]n3c(=O)c2C1` gave Pf apPOL block -4 and mHTT CaM bind 1.
O=C(Nc1cc(Cl)ccc1Cl)c1cccc(S(=O)(=O)N2CCCCC2)c1 was read as Pf apPOL block -9 and mHTT CaM bind -11.
Screening COc1ccc(C(=O)N2CCC(CCOc3ccccc3)CC2)c(C)c1 returned Pf apPOL block -7 and mHTT CaM bind 60*.
For COCn1nnc(-c2ccc(Cl)cc2)n1 the results were mHTT CaM bind -13.
O=C(Nc1cccc(Cl)c1)c1ccc(F)c(S(=O)(=O)NC2CCCC2)c1 was read as Pf apPOL block 0 and mHTT CaM bind -1.
Screening Brc1ccc(CN2CCc3nc(N4CCCC4)ncc3C2)cc1 returned Pf apPOL block 0 and mHTT CaM bind 18.
Cc1cc2c(=O)n(C(C)C(=O)N3CCN(c4cccc(Cl)c4)CC3)ccc2o1 (stereo not given) was read as Pf apPOL block 1 and mHTT CaM bind 97*.
For C=CCNCCOc1ccc(Br)cc1C the results were Pf apPOL block -2 and mHTT CaM bind 54*.
CN(Cc1ccccc1)C(=O)c1cc2c(n1C)CCN(Cc1cccc(F)c1)C2 was read as Pf apPOL block -5 and mHTT CaM bind 59*.
`Cc1ccc(S(=O)(=O)N2CCCC(C)(C(=O)NCc3ccc(F)cc3)C2)c(C)c1` (stereo not given) gave Pf apPOL block -13 and mHTT CaM bind 29.
CC(=O)NC1=NN(C(C)=O)C2(S1)C(=O)N(C(C)=O)c1ccc(Br)cc12 (stereo not given) was read as Pf apPOL block 2 and mHTT CaM bind 52*.
Screening O=C(O)c1coc2c1C(=NNc1ccccc1)CCC2 returned Pf apPOL block -12.
